Assay outcomes from PubChem.
Compounds with a hit are over-represented: about 12% of the library has one in this group of screens.
MARV entry inh: Marburg virus entry inhibition; Marburg virus pseudotyped entry inhibition, cell reporter; Potency, µM (highest dose often 37.8 µM), usual class: inhibitors; hit rate 1.8% among 300,000; AID 540276; calls by dose curve; tested in HEK293 cells
CHX counter: affects cycloheximide protein synthesis inhibition readout, counter-screen. cell reporter, cycloheximide protein synthesis inhibition counterscreen. max response, %. hit rate 12% among 300,000. AID 2314; in the data active = max response mostly above about 13%, no sharp cut-off; inactive = mostly below about 14%; also: read at 38.3 µM for the half of the compounds with a filed dose
Shiga inhibitor: inhibitors of Shiga toxin in Vero cells. Vero cells, Shiga toxin protein synthesis inhibition reporter. inhibition, % at 38.7 µM. hit rate 9.2% among 290,000; in the data active = inhibition mostly above about 28%, no sharp cut-off; inactive = mostly below about 43%
LASV entry inh: Lassa virus entry inhibition; Lassa virus pseudotype entry inhibition, cell reporter; Potency, µM (top dose mostly 37.9 µM), usual class: inhibitors; hit rate 1.2% among 300,000; AID 540256; calls by dose curve; tested in HEK293 cells; also: nearly all actives have a fitted effect of over 50% in size
Numbers stand for hits; – = inactive; ? = inconclusive; · = not tested or not shown; + = active, no number.

SMILES | MARV entry inh | CHX counter | Shiga inhibitor | LASV entry inh
Cc1cc(NC(=O)CSc2nc(C)c(C)c(=O)[nH]2)no1 | – | · | · | –
Cc1ccc(C(=O)c2ccccc2C(=O)OCC(=O)NCCc2ccc(Cl)cc2Cl)cc1 | ? | – | – | –
CC(=O)c1cccc(NC(=O)COC(=O)C2CCCN2C(=O)c2cccs2)c1 (centres undefined) | – | · | · | –
O=C(Nc1cccn2ncnc12)c1cccc(C(F)(F)F)c1 | – | 24 | – | –
Clc1ccccc1-c1nnc(-c2ccc3c(c2)OCO3)o1 | ? | 28.5 | 93.3 | ?
CCOC(=O)c1cccc(NC(=O)c2cc3sccc3n2C)c1 | – | 39 | 46 | –
Cc1c(Cl)c([N+](=O)[O-])nn1CC(=O)NC(C)C1CC2CCC1C2 (centres undefined) | – | – | – | –
Clc1ncnc2c1oc1ccccc12 | ? | 36.7 | + | ?
CC(C)(C)C(=O)O/N=C(\N)c1ccc([N+](=O)[O-])s1 | · | 24 | – | ·
Cc1ccnc(SCc2ccc([N+](=O)[O-])cc2)n1 | – | 17 | – | ?
COC(=O)c1cccc(NC(=O)N(C)CCc2c(C)nn(C)c2C)c1 | · | · | · | –
O=C1N=C(N2CCOCC2)S/C1=C\c1ccncc1 | – | – | – | –
O=C(Nc1ccccc1)OC1CC2CC1C1CCCC21 (centres undefined) | ? | 51.5 | 93.8 | ?
FC(F)(F)c1cccc(NC2=NCCCS2)c1 | · | – | · | ·
COC(=O)c1ccc(N)c(N=CC2=C(O)CC(C)(C)CC2=O)c1 | – | 50 | 19 | –
O=C(OCC#CCSc1nnc(-c2ccc([N+](=O)[O-])cc2)o1)c1cccs1 | – | – | – | ?
CCC(Cc1ccccc1)NC(=O)c1ccc2nc(N3CCC(C)CC3)sc2c1 (centres undefined) | ? | · | · | –
COc1ccc(C(=O)c2nc3c(n2O)CCCC3)cc1OC | ? | – | – | –
C=CCNCCOc1ccc(C)cc1[N+](=O)[O-] | · | – | – | ·
COc1cc(OC)cc(C(=O)N[C@H](C(=O)OCC(=O)NC(=O)c2cccn2C)C(C)C)c1 | · | – | – | ·
Cn1c(=O)c2c(n3c4ccccc4nc13)NC(=O)CC2c1cccc(F)c1 (centres undefined) | · | · | · | –
COc1cccc2sc(Nc3nc(-c4ccccn4)cs3)nc12 | · | 74.7 | 104.9 | ·
CCN(CC)c1ccc(C=Nc2ccc(N(C)C)cc2)c(O)c1 | – | 53.6 | 90.6 | –
Cc1cccc(NC(=O)CSc2nc3ccccc3o2)c1 | ? | 38 | 119 | –
CC1CN(C(=O)c2cccc(COc3ccc(Br)cc3)c2)CC(C)O1 (centres undefined) | ? | 58 | 13 | ?
SMILES | MARV entry inh | CHX counter | Shiga inhibitor | LASV entry inh
Cc1ccccc1N(C(=O)c1snc(C(N)=O)c1N)C(C)C(=O)NC1CCCCC1 (centres undefined) | ? | – | – | ?
CC1CC(C)CN(C(=O)C2CCC(CNS(=O)(=O)c3ccccc3)CC2)C1 (centres undefined) | · | – | – | ·
COc1ccc(C2=Nc3ccccc3OC2)cc1 | – | 46.1 | 98.9 | ?
Cc1cc(NC(=O)CCC(=O)N(CC(=O)NC2CCCC2)c2ccc(Cl)c(Cl)c2)no1 | ? | – | – | –
COC(=O)c1ccc(C(=O)OC)c(NC(=O)/C=C/C(=O)O)c1 | – | 10.9 | – | –
COC(=O)c1cccc(NS(=O)(=O)c2ccc(OC)c(C(=O)N3CCOCC3)c2)c1C | – | – | – | ·
Cc1ccc(-c2nc(Nc3cccc(C)c3)sc2CC(=O)O)cc1 | · | 27 | 55 | ·
Cc1ccc(NC(=O)CN2C(=O)N/C(=C/c3ccc(C)s3)C2=O)cc1 | – | – | – | –
CNc1nc(N)c(C(=O)Nc2cc(C)on2)s1 | ? | 30 | 88 | ?
CSc1ccc(CN(C)C(=O)C(Cc2ccccc2)NC(=O)c2ccccc2)cc1 (centres undefined) | ? | 40 | 65 | ?
Cc1nc(C)c(C(=O)OCC(=O)NCCc2ccc(F)cc2)s1 | – | · | · | –
Clc1ccccc1CSc1cnnc2ccccc12 | ? | · | · | –
CCOc1ccc(NC(=S)Nc2ccc(F)cc2)cc1 | · | – | · | ·
Cc1occc1C(=O)N/N=C/c1cccs1 | – | 33 | 84 | –
N#Cc1c(Nc2cccc(F)c2)sc2c(O)cc(=O)[nH]c12 | – | – | – | –
COc1ccc2c(CN(C)c3ccccc3)cc(=O)oc2c1 | ? | 22.2 | – | –
O=C(N/N=C/c1ccc(OCc2ccccc2)cc1)c1cc[n+](Cc2ccccc2)cc1 | ? | 20 | 37 | –
COc1ccc(Cc2nc3ccc(C(=O)N4CCCC4)cc3o2)cc1 | · | 70.5 | 105.6 | ·
CCOc1ccc(NC(=O)C(C)Oc2ccccc2C(=O)Nc2ccc(C)c(Cl)c2)cc1 (centres undefined) | – | 22 | 111 | –
CCOC(=O)c1c(C)[nH]c(C(=O)Cn2c(=O)oc3ccccc32)c1C | ? | 30 | – | ?
S=C(NNC(=S)Nc1ccccc1)Nc1ccccc1 | ? | 42 | 56 | ?
COc1ccc(NC(=O)c2oc3ccccc3c2NC(=O)c2ccc3c(c2)OCO3)cc1 | – | – | – | –
CC(C)NCC(O)COc1ccc(COCCOC(C)C)cc1 (centres undefined) | ? | – | 28 | ?
C/C=C/C=C/C(=O)Nc1nccs1 | – | 16.9 | – | ?
N#Cc1ccccc1N/C=C/C(=O)c1ccc(Cl)cc1 | ? | · | · | 12.6µM
SMILES | MARV entry inh | CHX counter | Shiga inhibitor | LASV entry inh
CCOc1cccc2cc(-c3cn4cc(C)ccc4n3)c(=O)oc12 | – | – | 36 | –
CC(O)CNCCCCOc1ccc(OCc2ccccc2)cc1 (centres undefined) | ? | 24 | 75 | –
O=C(/C=C/Nc1ccc(F)c(F)c1)c1cccs1 | ? | 40 | 53 | ?
CN(C)c1ccc(/C=N/NC(=O)C(=O)N2CCCCCC2)cc1 | ? | 26 | – | –
Cc1[nH]c2ccc(Br)cc2c1CCNC(=O)c1cc2ccccc2oc1=O | – | · | · | –
Cc1cc(NC(=O)c2ccoc2C)no1 | – | 11 | – | –
COc1ccc(NC(=O)c2ccccc2F)cc1Cl | – | 29.0 | 34.8 | –
COc1ccccc1CNC(=O)C1CC(c2ccccc2F)=NO1 (centres undefined) | · | 18 | 44 | ·
Cc1ccc(Cn2c(SCC(=O)N(C)C3CCS(=O)(=O)C3)nc3ccccc3c2=O)cc1 (centres undefined) | – | · | · | ?
COc1ccc(-n2cc(CNCC3CC(=O)N(C4CC4)C3)c(-c3ccccc3Cl)n2)cc1 (centres undefined) | 11µM | – | – | ?
Cc1ccc(-n2c(-c3ccncc3)n[nH]c2=S)cc1 | – | 31 | 168 | –
NC(N)=NS(=O)(=O)c1ccc(NC(=S)NC(=O)/C=C/c2ccc(F)cc2)cc1 | – | – | – | –
CCOC(=O)c1ccc(NC(=O)Cc2coc3cc(C)cc(C)c23)cc1 | ? | · | · | –
CC(=O)c1ccc(Nc2ncnc3c2oc2ccccc23)cc1 | ? | 57 | 66 | –
COc1ccc(C(=O)Nc2nc(C)c(C)s2)cc1OC | ? | 55 | 96 | –
O=[N+]([O-])c1ccc(-c2cn(-c3ccccc3)c(=S)[nH]2)cc1 | ? | – | – | –
O=C(NC1CCCCC1)c1cc(-c2ccc(F)cc2)on1 | – | 12 | – | ·
Cc1ccccc1C1CC(=O)Oc2cc(O)ccc21 (centres undefined) | · | – | – | ·
Cc1cc2cc3c(cc2nc1SCc1ccccn1)OCCO3 | – | – | – | –
O=C1OC(c2ccc(Br)cc2)=N/C1=C\N1CCCCC1 | ? | 23 | 66 | –
COc1ccc(NC(=O)CSc2nccn2-c2ccccc2)cc1 | – | 22.0 | – | –
CC1CCC(NC(=O)CNC(=O)c2cccs2)CC1 (centres undefined) | ? | 45.3 | 115.6 | –
Cc1cc(N/N=C/c2ccc(N(C)C)cc2)nc(NCc2ccccc2)n1 | · | – | – | ·
COc1ccc(CCNC(=O)c2ccc3ccccc3n2)cc1OC | ? | – | – | ?
